Experimental data published in paper PMC4336329 (PLoS ONE, 2015).
About 14,000 (4.5%) of roughly 310,000 compounds showed an effect of 50% or more. The effect is printed as a negative number. What follows is part of a selection rich in strong results, with near analogues and random picks from the rest.

Each compound was assayed against human ether-à-go-go-related gene (hERG) potassium channel (human, UniProt Q12809) (assay: primary screen, population patch clamp on CHO cells stably expressing hERG; higher = less effect of the substance).
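Further: peak tail current of the secondary pulse compared with the same well before compound.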

Chain of human ether-à-go-go-related gene (hERG) potassium channel (Q12809 whole entry, looked up): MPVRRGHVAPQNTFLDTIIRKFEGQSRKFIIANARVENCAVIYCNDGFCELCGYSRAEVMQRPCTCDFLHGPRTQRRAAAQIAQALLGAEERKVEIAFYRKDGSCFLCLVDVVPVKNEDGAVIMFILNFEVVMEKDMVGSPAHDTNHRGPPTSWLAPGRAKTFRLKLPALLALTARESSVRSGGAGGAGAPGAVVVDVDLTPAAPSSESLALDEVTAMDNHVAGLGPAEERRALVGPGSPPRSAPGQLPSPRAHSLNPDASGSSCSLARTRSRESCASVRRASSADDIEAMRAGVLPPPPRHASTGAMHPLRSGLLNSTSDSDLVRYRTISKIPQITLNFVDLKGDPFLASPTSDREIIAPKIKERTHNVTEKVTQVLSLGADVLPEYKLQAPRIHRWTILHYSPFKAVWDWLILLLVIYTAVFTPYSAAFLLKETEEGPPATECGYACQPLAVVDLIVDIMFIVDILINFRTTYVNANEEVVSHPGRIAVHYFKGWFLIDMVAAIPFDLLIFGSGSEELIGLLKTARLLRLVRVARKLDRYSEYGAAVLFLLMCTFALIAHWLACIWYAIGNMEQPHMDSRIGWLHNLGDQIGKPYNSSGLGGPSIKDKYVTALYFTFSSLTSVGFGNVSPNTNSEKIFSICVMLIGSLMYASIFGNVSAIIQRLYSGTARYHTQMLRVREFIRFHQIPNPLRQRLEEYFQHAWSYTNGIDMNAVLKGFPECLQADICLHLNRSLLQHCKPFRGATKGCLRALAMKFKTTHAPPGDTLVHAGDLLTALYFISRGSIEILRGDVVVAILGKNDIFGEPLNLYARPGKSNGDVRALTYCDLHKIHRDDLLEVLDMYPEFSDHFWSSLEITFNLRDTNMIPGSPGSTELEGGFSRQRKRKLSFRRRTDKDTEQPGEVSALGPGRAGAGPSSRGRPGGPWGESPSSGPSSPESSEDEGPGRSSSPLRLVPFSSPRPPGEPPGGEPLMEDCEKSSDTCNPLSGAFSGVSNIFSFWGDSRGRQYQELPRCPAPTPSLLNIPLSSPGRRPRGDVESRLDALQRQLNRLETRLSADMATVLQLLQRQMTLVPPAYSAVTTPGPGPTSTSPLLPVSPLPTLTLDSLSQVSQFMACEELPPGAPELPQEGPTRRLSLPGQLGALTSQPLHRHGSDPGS

First: C/C(=N/OCC(=O)NCCCCCCNC(=O)CO/N=C(/C)c1cccs1)c1cccs1
Second: O=C(NCCO)/C(=C/c1ccc(Br)cc1)NC(=O)c1cccs1
The “hERG current change (%, negative = inhibition) at 10uM” value of the first is lower: -20.8% for the first, -14% for the second.

Compared with CCCCOC(=O)Nc1cc(Cl)ccc1C, CCOC(=O)/C(=N\Nc1cc(Cl)ccc1Cl)N1CCN(C)CC1 is lower in “hERG current change (%, negative = inhibition) at 10uM” value: 1.24% for the first, -16.9% for the second.

Compared with O=S(=O)(/N=C(/Nc1ccccc1)C(F)(F)F)c1ccccc1, O=C(NCCN1CCOCC1)/C(=C\c1ccccc1F)NC(=O)c1ccccc1 is lower in “hERG current change (%, negative = inhibition) at 10uM” value: -20.7% for the first, -26.5% for the second.

Going from Br.C/C(CC1CC(COCC(C)C)OC1=O)=N\Nc1nc(-c2ccccc2)cs1 (centres unmarked) to CCC(C(=O)NC(C)(C)C)N(C(=O)Cn1nnc(-c2cccs2)n1)c1cnc2ccccc2c1 (centres unmarked), the “hERG current change (%, negative = inhibition) at 10uM” value rises from -15.5% to -13.3%.

First: CC1Sc2ccc(S(=O)(=O)CCC(=O)Nc3ccccc3Cl)cc2NC1=O (centres unmarked)
Second: CCc1ccccc1NC(=O)CN(C)C(=O)CSc1nc2cc(Cl)ccc2s1
The “hERG current change (%, negative = inhibition) at 10uM” value of the first is lower: 4.08% for the first, 17.8% for the second.

First: Cc1ccc(/C=C/C(=O)Nc2nnc(SCc3ccc(C#N)cc3)s2)o1
Second: COc1ccc(CNC(=O)COc2ccc(F)cc2)cc1
The “hERG current change (%, negative = inhibition) at 10uM” value of the first is lower: -11% for the first, 2.33% for the second.

Compared with O=C1CC(c2ccccc2)n2nc(NC(=O)C3CCCO3)nc2N1 (centres unmarked), Cc1cccc(Oc2ccccc2NC(=O)CN2C(=O)NC3(CCCC3)C2=O)c1 is higher in “hERG current change (%, negative = inhibition) at 10uM” value: -10% for the first, -6.76% for the second.

Going from CCN(CC)S(=O)(=O)c1ccc(OC)c(NC(=O)CC2CCCC2)c1 to COc1ccc(S(=O)(=O)N(C)C)cc1NC(=O)COC(=O)CC1CCCC1, the “hERG current change (%, negative = inhibition) at 10uM” value falls from -10.8% to -72.8%.

Going from Cc1ccc(S(=O)(=O)N(C)C)cc1NC(=O)COC(=O)CC1CCCC1 to Cc1ccc(S(=O)(=O)N(C)C)cc1NC(=O)COC(=O)CCC1CCCC1, the “hERG current change (%, negative = inhibition) at 10uM” value rises from -74.2% to -18.5%.

Going from COc1ccc(NC(=O)COC(=O)CC2CCCC2)cc1Cl to Cc1ccc(S(=O)(=O)N(C)C)cc1NC(=O)COC(=O)CCC1CCCCC1, the “hERG current change (%, negative = inhibition) at 10uM” value rises from -1.21% to 2.99%.

First: O=C(CSc1ncccn1)N/N=C/c1ccccc1[N+](=O)[O-]
Second: O=C(CSC1=NS(=O)(=O)c2cc(Cl)ccc2N1)NCCc1ccccc1
The “hERG current change (%, negative = inhibition) at 10uM” value of the first is lower: 11.3% for the first, 15.4% for the second.

Going from O=C(NCCN1CCOCC1)/C(=C\c1ccc(F)cc1)NC(=O)c1ccccc1 to O=C(NCCN1CCOCC1)/C(=C/c1ccc(F)cc1)NC(=O)c1ccccc1, the “hERG current change (%, negative = inhibition) at 10uM” value falls from -62.3% to -67.8%.

Going from O=C(NCCCN1CCOCC1)/C(=C/c1ccc(F)cc1)NC(=O)c1ccccc1 to CN(C)c1ccc(/C=C(\NC(=O)c2ccccc2)C(=O)NCCCN2CCOCC2)cc1, the “hERG current change (%, negative = inhibition) at 10uM” value rises from -73.5% to -10.4%.

First: O=C(NCCN1CCOCC1)/C(=C\c1ccc(Br)cc1)NC(=O)c1cccs1
Second: O=C(NCCO)/C(=C\c1ccc(Br)cc1)NC(=O)c1cccs1
The “hERG current change (%, negative = inhibition) at 10uM” value of the first is lower: -67.4% for the first, -3.91% for the second.

First: O=C(NCCCN1CCOCC1)/C(=C/c1cccnc1)NC(=O)c1ccccc1
Second: O=C(NCCN1CCOCC1)/C(=C/c1ccco1)NC(=O)c1ccccc1
The “hERG current change (%, negative = inhibition) at 10uM” value of the first is lower: -25% for the first, -5.48% for the second.

Compared with COc1ccccc1/C=C(/NC(=O)c1ccccc1)C(=O)NCCN1CCOCC1, CSc1ccc(/C=C(\NC(=O)c2ccccc2)C(=O)NCCN2CCOCC2)cc1 is lower in “hERG current change (%, negative = inhibition) at 10uM” value: 15.5% for the first, -63.7% for the second.

Going from COc1ccccc1C(=O)COC(=O)c1nc(Cl)ccc1Cl to COc1ccc(C(=O)CNc2ccccc2CO)cc1, the “hERG current change (%, negative = inhibition) at 10uM” value rises from -0.91% to 22.8%.

Compared with CN(C)c1ccc(S(=O)(=O)N2CCCCC2)cc1NC(=O)CCNC(=O)c1ccc(Cl)cc1, CCN(CC(=O)NCc1ccc(Cl)cc1)C(=O)c1ccc2cc(OC)ccc2c1 is higher in “hERG current change (%, negative = inhibition) at 10uM” value: -27.4% for the first, 3.72% for the second.

First: CCN(CC)S(=O)(=O)c1ccc(NS(=O)(=O)c2ccc(C)c(C)c2)cc1
Second: CCN(CC(=O)NCc1ccc(Cl)cc1)C(=O)c1cc(OC)cc(OC)c1
The “hERG current change (%, negative = inhibition) at 10uM” value of the first is higher: -21.6% for the first, -48.4% for the second.

Going from Nc1nonc1C(=Nc1ccc(Br)cc1)NO to O=C(NCc1ccc2c(c1)OCO2)c1ccccc1Cl, the “hERG current change (%, negative = inhibition) at 10uM” value falls from 8.76% to -2.6%.

Compared with CCOC(=O)c1cnc(SCC(=O)OC)nc1N, CCN(CC(=O)NCc1ccc(Cl)cc1)C(=O)Cc1ccc(OC)cc1 is lower in “hERG current change (%, negative = inhibition) at 10uM” value: 52.5% for the first, -75.7% for the second.

Going from C/C(=N\N1C(C)CCCC1C)c1ccccc1O (centres unmarked) to COc1ccc(CC(=O)N2CC(C)CC(C)C2)cc1OC (centres unmarked), the “hERG current change (%, negative = inhibition) at 10uM” value falls from 14.1% to 5.21%.

Compared with CSc1ccc(/C=C(/NC(=O)c2ccccc2)C(=O)NCCN2CCOCC2)cc1, N#Cc1ccccc1NC(=S)NC(=O)c1cccnc1 is higher in “hERG current change (%, negative = inhibition) at 10uM” value: -44.8% for the first, 13.7% for the second.

Going from CC(=O)O[C@@H]1C[C@H]2C(C)(C)C(=O)C=C[C@]2(C)[C@H]2CC[C@@]3(C)[C@H](c4ccoc4)OC(=O)[C@H]4O[C@]43[C@@]21C to CCN(CC(=O)NCc1ccc(F)cc1)C(=O)/C=C/c1ccc(OC)cc1, the “hERG current change (%, negative = inhibition) at 10uM” value falls from -43.1% to -48%.

Going from CCN(CC(=O)NCc1ccc(F)cc1)C(=O)Cc1ccc(OC)cc1 to c1nc(N2CCCC2)c2[nH]cnc2n1, the “hERG current change (%, negative = inhibition) at 10uM” value rises from -63.5% to -3.15%.
